PubChem BioAssay AID1159580 (chemical genetic matrix, 2015)
Out of some 5,500 compounds screened, about 2,000 (36%) were called active. Another 18% or so got no clear call; they are omitted. The list shows a part of the results. Values without a mark were called inactive. No stated cut-off is given here; in the data, active means normalized growth mostly below about 0.91 (no sharp cut-off); inconclusive means no clear call, values can overlap the other calls; inactive means mostly above about 0.92.

Experiment: chemical genetic growth profiling, strain panel (AID 1159580);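 further: tested at 20 µM; growth read once vehicle control cultures reached saturation at 30 °C; 1 = growth at the plate median or of vehicle wells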
Settings: growth OD

Compound: NC(=NCCCCCCN=C(N)N=C(N)Nc1ccc(Cl)cc1)N=C(N)Nc1ccc(Cl)cc1
- normalized growth (S. cerevisiae deletion strains, locus YJR075W, strain HOC1, stronger effect = lower value): 0.0644 (active)
- normalized growth (S. cerevisiae deletion strains, locus YKL009W, strain mrt4, stronger effect = lower value): 0.478 (active)
- normalized growth (S. cerevisiae deletion strains, locus YKL068W, stronger effect = lower value): 0.977
- normalized growth (S. cerevisiae deletion strains, locus YKL085W, strain MDH1 (second series), stronger effect = lower value): 0.906 (active)
- normalized growth (S. cerevisiae deletion strains, locus YKL085W, strain MDH1, stronger effect = lower value): 0.906 (active)
- normalized growth (S. cerevisiae deletion strains, locus YKL160W, strain elf1, stronger effect = lower value): 0.0627 (active)
- normalized growth (S. cerevisiae deletion strains, locus YKL190W, strain CNB1, stronger effect = lower value): 0.0461 (active)
- normalized growth (S. cerevisiae deletion strains, locus YKR001C, strain vps1, stronger effect = lower value): 0.0656 (active)
- normalized growth (S. cerevisiae deletion strains, locus YKR026C, strain gcn3, stronger effect = lower value): 0.0624 (active)
- normalized growth (S. cerevisiae deletion strains, locus YKR091W, strain srl3, stronger effect = lower value): 0.0577 (active)
- normalized growth (S. cerevisiae deletion strains, locus YLL001W, strain dnm1, stronger effect = lower value): 0.0629 (active)
- normalized growth (S. cerevisiae deletion strains, locus YLL026W, stronger effect = lower value): 0.0551 (active)
- normalized growth (S. cerevisiae deletion strains, locus YLL041C, strain sdh2, stronger effect = lower value): 0.0558 (active)
- normalized growth (S. cerevisiae deletion strains, locus YLR027C, strain aat2, stronger effect = lower value): 0.0552 (active)
- normalized growth (S. cerevisiae deletion strains, locus YLR039C, strain RIC1, stronger effect = lower value): 0.0768 (active)
- normalized growth (S. cerevisiae deletion strains, locus YLR058C, strain SHM2, stronger effect = lower value): 0.0478 (active)
- normalized growth (S. cerevisiae deletion strains, locus YLR102C, strain apc9, stronger effect = lower value): 0.0634 (active)
- normalized growth (S. cerevisiae deletion strains, locus YLR113W, strain HOG1, stronger effect = lower value): 0.126 (active)
- normalized growth (S. cerevisiae deletion strains, locus YLR221C, strain rsa3, stronger effect = lower value): 0.058 (active)
- normalized growth (S. cerevisiae deletion strains, locus YLR258W, strain gsy2, stronger effect = lower value): 0.0585 (active)
- normalized growth (S. cerevisiae deletion strains, locus YLR262C, strain YPT6 (second series), stronger effect = lower value): 0.0721 (active)
- normalized growth (S. cerevisiae deletion strains, locus YLR262C, strain YPT6, stronger effect = lower value): 0.0923 (active)
- normalized growth (S. cerevisiae deletion strains, locus YLR268W, strain sec22, stronger effect = lower value): 0.0678 (active)
- normalized growth (S. cerevisiae deletion strains, locus YLR320W, strain mms22, stronger effect = lower value): 0.0755 (active)
- normalized growth (S. cerevisiae deletion strains, locus YLR330W, strain CHS5, stronger effect = lower value): 0.0516 (active)
- normalized growth (S. cerevisiae deletion strains, locus YLR342W, strain FKS1 (second series), stronger effect = lower value): 0.0692 (active)
- normalized growth (S. cerevisiae deletion strains, locus YLR342W, strain FKS1, stronger effect = lower value): 0.063 (active)
- normalized growth (S. cerevisiae deletion strains, locus YLR357W, strain rsc2, stronger effect = lower value): 0.116 (active)
- normalized growth (S. cerevisiae deletion strains, locus YLR370C, strain arc18, stronger effect = lower value): 0.0607 (active)
- normalized growth (S. cerevisiae deletion strains, locus YLR371W, strain rom2, stronger effect = lower value): 0.0627 (active)
- normalized growth (S. cerevisiae deletion strains, locus YLR384C, strain iki3, stronger effect = lower value): 0.057 (active)
- normalized growth (S. cerevisiae deletion strains, locus YLR418C, strain cdc73, stronger effect = lower value): 0.0991 (active)
- normalized growth (S. cerevisiae deletion strains, locus YML016C, strain PPZ1, stronger effect = lower value): 0.0482 (active)
- normalized growth (S. cerevisiae deletion strains, locus YML032C, strain rad52, stronger effect = lower value): 0.0699 (active)
- normalized growth (S. cerevisiae deletion strains, locus YML120C, strain ndi1, stronger effect = lower value): 0.0569 (active)
- normalized growth (S. cerevisiae deletion strains, locus YML124C, strain tub3, stronger effect = lower value): 0.0596 (active)
- normalized growth (S. cerevisiae deletion strains, locus YMR058W, strain fet3, stronger effect = lower value): 0.0607 (active)
- normalized growth (S. cerevisiae deletion strains, locus YMR078C, strain ctf18, stronger effect = lower value): 0.071 (active)
- normalized growth (S. cerevisiae deletion strains, locus YMR125W, strain sto1, stronger effect = lower value): 0.0789 (active)
- normalized growth (S. cerevisiae deletion strains, locus YMR129W, stronger effect = lower value): 0.0564 (active)
- normalized growth (S. cerevisiae deletion strains, locus YMR205C, strain PFK2, stronger effect = lower value): 0.0855 (active)
- normalized growth (S. cerevisiae deletion strains, locus YMR223W, strain ubp8, stronger effect = lower value): 0.0651 (active)
- normalized growth (S. cerevisiae deletion strains, locus YMR231W, strain pep5, stronger effect = lower value): 0.064 (active)
- normalized growth (S. cerevisiae deletion strains, locus YMR263W, strain SAP30, stronger effect = lower value): 0.0566 (active)
- normalized growth (S. cerevisiae deletion strains, locus YMR307W, strain GAS1, stronger effect = lower value): 0.0969 (active)
- normalized growth (S. cerevisiae deletion strains, locus YNL067W, strain RPL9B, stronger effect = lower value): 0.0509 (active)
- normalized growth (S. cerevisiae deletion strains, locus YNL071W, strain lat1, stronger effect = lower value): 0.0604 (active)
- normalized growth (S. cerevisiae deletion strains, locus YNL128W, strain TEP1, stronger effect = lower value): 0.0651 (active)
- normalized growth (S. cerevisiae deletion strains, locus YNL153C, strain GIM3, stronger effect = lower value): 0.0505 (active)
- normalized growth (S. cerevisiae deletion strains, locus YNL183C, strain NPR1, stronger effect = lower value): 0.139 (active)
- normalized growth (S. cerevisiae deletion strains, locus YNL209W, strain ssb2, stronger effect = lower value): 0.057 (active)
- normalized growth (S. cerevisiae deletion strains, locus YNL233W, strain BNI4, stronger effect = lower value): 0.0552 (active)
- normalized growth (S. cerevisiae deletion strains, locus YNL248C, strain rpa49, stronger effect = lower value): 0.075 (active)
- normalized growth (S. cerevisiae deletion strains, locus YNL250W, strain rad50, stronger effect = lower value): 0.909
- normalized growth (S. cerevisiae deletion strains, locus YNL271C, strain bni1, stronger effect = lower value): 0.607 (active)
- normalized growth (S. cerevisiae deletion strains, locus YNL298W, strain CLA4, stronger effect = lower value): 0.0653 (active)
- normalized growth (S. cerevisiae deletion strains, locus YNL307C, strain MCK1, stronger effect = lower value): 0.0676 (active)
- normalized growth (S. cerevisiae deletion strains, locus YNL322C, strain KRE1 (second series), stronger effect = lower value): 0.0655 (active)
- normalized growth (S. cerevisiae deletion strains, locus YNL322C, strain KRE1, stronger effect = lower value): 0.0467 (active)
- normalized growth (S. cerevisiae deletion strains, locus YNR049C, strain mso1, stronger effect = lower value): 0.0617 (active)
- normalized growth (S. cerevisiae deletion strains, locus YNR052C, strain pop2, stronger effect = lower value): 0.0607 (active)
- normalized growth (S. cerevisiae deletion strains, locus YOL006C, strain TOP1, stronger effect = lower value): 0.107 (active)
- normalized growth (S. cerevisiae deletion strains, locus YOL012C, strain htz1): 0.183 (active)
- normalized growth (S. cerevisiae deletion strains, locus YOL147C, strain pex11, stronger effect = lower value): 0.0595 (active)
- normalized growth (S. cerevisiae deletion strains, locus YOR001W, strain rrp6, stronger effect = lower value): 0.0681 (active)
- normalized growth (S. cerevisiae deletion strains, locus YOR061W, strain CKA2, stronger effect = lower value): 0.0471 (active)
- normalized growth (S. cerevisiae deletion strains, locus YOR069W, strain VPS5, stronger effect = lower value): 0.0468 (active)
- normalized growth (S. cerevisiae deletion strains, locus YOR070C, strain gyp1, stronger effect = lower value): 0.0572 (active)
- normalized growth (S. cerevisiae deletion strains, locus YOR080W, strain dia2, stronger effect = lower value): 0.0623 (active)
- normalized growth (S. cerevisiae deletion strains, locus YOR083W, strain WHI5, stronger effect = lower value): 0.0615 (active)
- normalized growth (S. cerevisiae deletion strains, locus YOR106W, strain vam3, stronger effect = lower value): 0.0675 (active)
- normalized growth (S. cerevisiae deletion strains, locus YOR136W, strain idh2, stronger effect = lower value): 0.0708 (active)
- normalized growth (S. cerevisiae deletion strains, locus YOR144C, strain elg1, stronger effect = lower value): 0.0593 (active)
- normalized growth (S. cerevisiae deletion strains, locus YOR184W, strain ser1, stronger effect = lower value): 0.0744 (active)
- normalized growth (S. cerevisiae deletion strains, locus YOR231W, strain MKK1, stronger effect = lower value): 0.0973 (active)
- normalized growth (S. cerevisiae deletion strains, locus YOR265W, strain rbl2, stronger effect = lower value): 0.0543 (active)
- normalized growth (S. cerevisiae deletion strains, locus YOR270C, strain vph1, stronger effect = lower value): 0.107 (active)
- normalized growth (S. cerevisiae deletion strains, locus YOR290C, strain snf2, stronger effect = lower value): 0.0655 (active)
- normalized growth (S. cerevisiae deletion strains, locus YOR316C, strain cot1, stronger effect = lower value): 0.0609 (active)
- normalized growth (S. cerevisiae deletion strains, locus YPL051W, strain arl3, stronger effect = lower value): 0.0612 (active)
- normalized growth (S. cerevisiae deletion strains, locus YPL055C, strain LGE1, stronger effect = lower value): 0.0688 (active)
- normalized growth (S. cerevisiae deletion strains, locus YPL078C, strain atp4, stronger effect = lower value): 0.0665 (active)
- normalized growth (S. cerevisiae deletion strains, locus YPL106C, strain sse1, stronger effect = lower value): 0.0968 (active)
- normalized growth (S. cerevisiae deletion strains, locus YPL240C, strain hsp82, stronger effect = lower value): 0.0556 (active)
- normalized growth (S. cerevisiae deletion strains, locus YPL241C, strain CIN2, stronger effect = lower value): 0.0486 (active)
- normalized growth (S. cerevisiae deletion strains, locus YPL256C, strain CLN2, stronger effect = lower value): 0.124 (active)
- normalized growth (S. cerevisiae deletion strains, locus YPR119W, strain clb2, stronger effect = lower value): 0.0667 (active)
- normalized growth (S. cerevisiae deletion strains, locus YPR141C, strain kar3, stronger effect = lower value): 1.01
- normalized growth (S. cerevisiae deletion strains, locus YPR163C, strain tif3, stronger effect = lower value): 0.0696 (active)
- normalized growth (S. cerevisiae deletion strains, locus YPR167C, strain met16, stronger effect = lower value): 0.0625 (active)
- normalized growth (S. cerevisiae deletion strains, strain wtn01, stronger effect = lower value): 0.0592 (active)
- normalized growth (S. cerevisiae strains, strain wild type, stronger effect = lower value): 0.0489 (active)
